# Measured values published in ChEMBL document CHEMBL3988442, “University of Dundee, Small-Polar-MMV Screening Library” (2021).
# The campaign covered roughly 48,000 compounds. About 13,000 (27%) showed an effect of 50% or more. Some of the results follow.
# Tested on: Wolbachia pipientis
# Test: Anti-Wolbachia Cell-Based Screen
# Format: functional
# Parameters: scale not given: in the data most compounds retested in dose-response had high values
# Details: 5 µM
row,SMILES,Percent Effect [%]
1,O=C(c1ccc(=O)[nH]c1)N1CCC(Oc2cccc(C(F)(F)F)c2)CC1,-22.64
2,Cn1ccnc1CN1CCN2C[C@H](OCc3ccccc3)C[C@H]2C1.O=C(O)C(F)(F)F.O=C(O)C(F)(F)F,-3.164
3,O=C(O)C(c1ccc2c(c1)OCCO2)N1CCC(N2CCSCC2)CC1 (centres undefined),114.8
4,Cc1cnn(CCNCC(=O)NCc2ccccc2)c1,3.726
5,CCc1nsc(N2CCN(Cc3ccno3)CC2)n1,-4.168
6,Cc1ccc(CC2COCCN(S(=O)(=O)c3ccccc3)C2)nc1 (centres undefined),86.08
7,CCCc1cc(NCCn2cccn2)n2nccc2n1,-0.5952
8,Cc1ccc(-c2nc(C(=O)N(C)CC(=O)N3CCCC3)cs2)c(C)c1,2.536
9,O=C(c1cnn(-c2ccccc2F)c1)N1CCN(CCO)CC1,-7.046
10,Cc1cnccc1CN1C[C@@H](O)[C@H](Oc2cccc(F)c2)C1,-1.659
11,COc1ccc2c(c1)OCC(CNc1cc(N)nc(SC)n1)C2 (centres undefined),101.5
12,Cc1ccc(C)c(NC(=O)Cn2nc(C)c(C#N)c2N)c1,-3.359
13,CC(=O)N1C[C@H](NC(=O)c2csc(C(C)C)c2)[C@@H](C(C)C)C1,-7.601
14,Cc1occc1C(=O)N1CC(C(=O)N2CCOCC2)C2(CCOCC2)C1 (centres undefined),-11.45
15,CCc1nc2n(n1)CC(NCc1ncc(-c3ccccc3)o1)CC2 (centres undefined),-4.969
16,Cc1ccc(-c2nc(CN3CCN(CCO)CC3)co2)cc1,88.55
17,CC(C)N[C@@H]1CO[C@H](CNC(=O)c2ccccc2)[C@H]1O,-5.064
18,CC(C)CN(CC(O)c1ccccc1)C(=O)NC(C)C (centres undefined),126.3
19,CCOCC(=O)N(Cc1ccccn1)Cc1ccccc1C,-6.914
20,Cc1noc(C)c1CN1CCC2(CC1)C(c1ccccc1)CC(=O)N2C.O=C(O)C(F)(F)F (centres undefined),90.48
21,COCCC(=O)N1CCCC1c1nc(C)c2c(n1)N(C)C(=O)CC2 (centres undefined),147.7
22,c1cncc(COCC2CN(Cc3ccncc3)Cc3ccnn3C2)c1 (centres undefined),-8.453
23,Cc1ncc2c(n1)CN(CCCc1nc3ccccc3o1)CC2,-1.914
24,Cc1noc(C(C)N2CCN(Cc3cccc(C#N)c3)CC2)n1 (centres undefined),7.153
25,O=C(c1ccnnc1)N1CCO[C@H]2[C@H](Oc3cccnc3)CC[C@@H]21,84
26,Cc1ccc(OCC(=O)NCc2sccc2C)nc1,-2.294
27,CCN1C(=O)C(c2ccccc2)CC12CCN(CCO)CC2.O=C(O)C(F)(F)F (centres undefined),-6.556
28,COCCOC1CCN(C(=O)NCc2coc3ccccc23)CC1,-1.148
29,CC(=O)N1CCCC2(CCN(C(=O)c3nn(C)c4ccccc34)CC2)C1,-40.55
